Reference: PubChem BioAssay AID778 (Sanford-Burnham Center for Chemical Genomics, 2007)
In all, about 96,000 compounds went through this assay and about 20,000 (21%) were called active. The list is a sample of the results. A number with no mark means an inactive call.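 How the source made its calls: active means CYP2C19 inhibition above a set limit at 5 µM in the primary screen (cut at about 50% in these data); inactive means the rest.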

target: Cytochrome P450 2C19 (Homo sapiens) (UniProt P33261); assay: blockers of cytochrome P450 2C19 activity – biochemical, luminescence, ADME assay, primary screen (AID 778); settings: CYP2C19 Supersomes, luciferin-H EGE luminescence, 30 min; at 5 µM; active compounds read high;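 further: plate controls were negative control wells for no effect and 2.5 mM tranylcypromine positive control for full effect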
Sequence (P33261 whole entry, looked up): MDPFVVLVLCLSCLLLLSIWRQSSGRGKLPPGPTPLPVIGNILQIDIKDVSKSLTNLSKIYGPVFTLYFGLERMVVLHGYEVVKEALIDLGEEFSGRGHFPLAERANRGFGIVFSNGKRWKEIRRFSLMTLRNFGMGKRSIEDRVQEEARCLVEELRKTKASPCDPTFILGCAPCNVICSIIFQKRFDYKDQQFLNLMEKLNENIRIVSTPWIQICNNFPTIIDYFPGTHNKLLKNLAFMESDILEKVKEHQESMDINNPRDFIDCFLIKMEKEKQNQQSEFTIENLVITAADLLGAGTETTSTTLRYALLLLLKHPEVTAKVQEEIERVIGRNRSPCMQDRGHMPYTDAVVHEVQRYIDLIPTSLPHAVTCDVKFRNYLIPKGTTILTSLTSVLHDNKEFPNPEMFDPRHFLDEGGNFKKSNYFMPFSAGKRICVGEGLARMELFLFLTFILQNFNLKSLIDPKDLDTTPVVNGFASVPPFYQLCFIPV

In order of falling inhibition:
1. O=C(Cc1ccc(F)cc1)NC1CCCC1  43.4%
2. Cc1cc2ncn(CCCCOc3ccccc3)c2cc1C  40.1%
3. OCCCN1c2ccccc2Nc2nnc(-c3ccccc3)cc21  39.5%
4. CCOc1ccc(NC(=O)CSc2nc3c(c(=O)n2-c2ccccc2OC)SCC3)cc1  37.5%
5. COc1cc(Cl)c(S(=O)(=O)N2CCN(Cc3ccc4c(c3)OCO4)CC2)cc1Cl  36.2%
6. CCC(C(=O)N1CCOCC1)n1c(C(=O)OC)cc2occc21 (stereo not drawn)  35.4%
7. CC1CCN(C(=O)CN(c2ccc(Oc3ccccc3)cc2)S(C)(=O)=O)CC1  28.4%
8. Nc1nc(SCCOc2ccccc2)n[nH]1  28.3%
9. O=[N+]([O-])c1c(NCCO)cc(Sc2nc3ccccc3s2)c2nonc12  28.1%
10. CN1CCN(CC(=O)Nc2sc3c(c2C#N)CCC(C(C)(C)C)C3)CC1 (stereo not drawn)  26.1%
11. CC(NC(=O)Nc1ccccc1)c1ccccc1 (stereo not drawn)  24.8%
12. CCOc1ccc(NC(=O)N(CCC(C)C)C(C)c2ccco2)cc1 (stereo not drawn)  24.3%
13. COc1cc(/C=N\NC(=O)CNC(=O)c2cccc([N+](=O)[O-])c2)ccc1O  23%
14. NC(=O)C1(N2CCCCC2)CCN(C2CC(=O)N(Cc3ccc(N4CCCC4=O)cc3)C2=O)CC1 (stereo not drawn)  22.1%
15. COc1cc2c(cc1OC)CN(C(=O)c1cc(=O)c3ccccc3o1)CC2  19.7%
16. COC(=O)Nc1sc2nc(C)cc(C)c2c1-n1cccc1  19.5%
17. CC(=O)Oc1cccc(N2C(=O)CC(Nc3ccc(N4CCOCC4)cc3)C2=O)c1 (stereo not drawn)  18.5%
18. O=C(CNC(=O)c1ccco1)OCC(=O)c1ccccc1  17.9%
19. O=C(Nc1ccc(NC(=O)c2cccs2)cn1)c1ccco1  17.3%
20. CC1CCN(C(=O)Cn2cc(C(=O)c3ccco3)c3ccccc32)CC1  17.1%
21. Nn1cnnc1N/N=C/c1cc([N+](=O)[O-])c(Cl)cc1Cl  15.9%
22. COc1cc(C2C(C(=O)OCCC#N)=C(C)NC3=C2S(=O)(=O)c2ccccc23)cc(OC)c1OC (stereo not drawn)  15.8%
23. CCn1cc(C(=O)NCc2ccc3c(c2)OCO3)c2cc(OC)c(OC)cc2c1=O  15.2%
24. Cc1cccc(N2CCN(Cc3c(C)n(C)n(-c4ccccc4)c3=O)CC2)c1C  15.2%
25. CC(C)(O)C#Cc1ccc(C(=O)N2CCC(C(N)=O)(N3CCCCC3)CC2)cc1  14.8%
26. Cc1cccc(NC(=O)c2cc(N3C(=O)CCC3=O)ccc2Cl)n1  14.7%
27. CCc1nnc(NC(=O)c2cccs2)s1  14.6%
28. CCCC(=O)C1=C(N(C)c2ccccc2)CC(C)(C)C(C(=O)OC)C1=O (stereo not drawn)  14.5%
29. Cc1ccc(C(c2nnnn2C(C)(C)C)N2CCc3ccccc3C2)cc1 (stereo not drawn)  14.4%
30. NNC(=O)C1CCCn2c1nc1sc3c(c1c2=O)CCCC3 (stereo not drawn)  12.4%
31. O=C(NCc1ccccn1)c1c(O)c2c([nH]c1=O)CCCC2  11.7%
32. CN(CC(=O)NC1CCCCC1)S(=O)(=O)c1ccc(Br)s1  11.4%
33. COc1ccc(N(CC(=O)NC2CCCCC2)S(=O)(=O)c2c(C)[nH]c(=O)[nH]c2=O)cc1  11.3%
34. Cc1ccc2oc(=O)c3cnn(CC(=O)N4CCN(c5ccccn5)CC4)c3c2c1  10.9%
35. COC(=O)C1C(=O)c2c([nH]c(C(=O)OCCSC)c2C)CC1C (stereo not drawn)  10.1%
36. Cc1ccc(NC(=O)CS(=O)CC(=O)N(c2ccccc2)C(C)C(=O)NC2CCCC2)cc1 (stereo not drawn)  9.7%
37. CCOc1ccc(-c2c(C)n([O-])c3c([n+]2=O)CCCC3)cc1  9.2%
38. O=C(c1ccc(Cl)cc1)c1ccc(OCC(O)CN2CCCCC2)cc1 (stereo not drawn)  8.8%
39. CCN(CC)c1ccc(C(=O)OCC(=O)c2ccco2)cc1  8.1%
40. COC(=O)[C@H](C(C)C)n1c(C)c(C(C)=O)c(C(C)=O)c1C  6.6%
41. CCCc1cc(-c2n[nH]c(=S)n2Cc2ccccc2)cs1  5.4%
42. Cc1nc2ccc(S(=O)(=O)NCC(=O)NCCN3CCCCC3C)cc2s1 (stereo not drawn)  5.2%
43. CCN(CC)Cc1c(C(=O)OC)nnn1-c1nonc1N  4.8%
44. CCOC(=O)c1nnn(-c2nonc2-n2cccc2)c1CN1CCOCC1  3.7%
45. Cc1ccc(NC(=O)Nc2ccc3oc(C)nc3c2)cc1  3%
46. CCOC(=O)N1CCN(C(=O)C2CC(c3ccc(F)cc3)=NO2)CC1 (stereo not drawn)  1.7%
47. COc1ccc(C(=O)NCc2cn3ccccc3n2)cc1  1.2%
48. Cc1c(Nc2nc3ccccc3nc2NS(=O)(=O)c2cccs2)c(=O)n(-c2ccccc2)n1C  1%
49. CC(=O)c1c(N)n(C)c(=O)n(C)c1=O  0.9%
50. COc1ccc(NC(=O)CN2CCN(S(=O)(=O)c3ccc(F)cc3)CC2)cc1Cl  0.5%
51. OC(COc1cccc(OCC(O)CN2CCCC2)c1)CN1CCCC1 (stereo not drawn)  0.1%
52. C=CCNC(=O)CCCC(=O)NCC=C  0.1%
53. Cc1ccc(S(=O)(=O)NCC(=O)N2CCN(c3ccccn3)CC2)cc1  -1.8%
54. Cc1cccc(-n2c(O)c(C=Nc3ccccc3N)c(=O)[nH]c2=O)c1  -2.2%
55. Cc1ccc(-n2ncc3c(=O)[nH]cnc32)c(C)c1  -3.8%
56. CCOC(=O)c1cc2occc2n1CC(=O)N1CCN(C(=O)c2ccco2)CC1  -4%
57. COc1ccc(S(=O)(=O)Nc2c(C)n(C)n(-c3ccccc3)c2=O)cc1  -4.1%
58. CC1COC2C(O1)N(S(C)(=O)=O)CCN2S(C)(=O)=O (stereo not drawn)  -4.9%
59. COc1ccc(C(=O)Nc2ccccc2C(=O)N/N=C/c2ccccc2OC)cc1  -5.9%
60. C=CCn1c(CC(=O)Nc2cccc(OC)c2)nnc1SCC(=O)NC1CCCCC1  -6%
61. N#Cc1ccsc1NC(=O)CN1CCCCC1  -6.2%
62. Cn1c(NC(=O)c2ccco2)c(-c2ccccc2Cl)c(=O)c2ccccc21  -6.5%
63. CC1CCc2c(sc3nc4n(c(=O)c23)CCS4)C1 (stereo not drawn)  -6.7%
64. COn1c(=O)c(=O)n(OC)c2ccccc21  -6.8%
65. CCOC(=O)C1(C(F)(F)F)N=C(N(C)C)OC(N(C)C)=N1  -7.2%
66. Cc1ccc(NC(=O)NCC(c2cccnc2)N2CCOCC2)cc1 (stereo not drawn)  -7.8%
67. CN(CCO)Cc1csc2ccc(Br)cc12  -8.9%
68. CCOC(=O)c1c(NC(=O)c2cccs2)sc(C)c1C  -10.4%
69. CCOc1cc(CN2CCN(C(=O)CC(C)C)CC2)ccc1OC  -10.6%
70. CC1(C)CC(CC(=O)O)C(=O)O1 (stereo not drawn)  -11.1%
71. Cc1nc2nc(COc3ccccc3)[nH]n2c(=O)c1C  -11.1%
72. CCN(CC)c1ccc2cc(C(=O)O)c(=O)oc2c1  -13.2%
73. CCCC(O)(c1ccc(OC)cc1)C(CN(C)C)c1ccccc1 (stereo not drawn)  -13.2%
74. CC(C)Oc1ccc(C2NC(=O)NC2=O)cc1 (stereo not drawn)  -16.7%
75. COc1cc(NS(=O)(=O)c2ccc(N=Cc3c(C)[nH]n(-c4ccccc4)c3=O)cc2)nc(OC)n1  -18%
76. CN1CCN(CC(O)COCc2ccc3c(c2)OCO3)CC1 (stereo not drawn)  -20.9%

For `COc1ccc(OC)c(C(c2nnnn2C(C)(C)C)N2CCc3ccccc3C2)c1` (stereo not drawn), the inhibition was 94.8% (active).
In the case of `Cc1nn(CCOc2ccccc2)c(=O)n1-c1ccccc1F`, the inhibition is reported as 53.1% (active).
`COc1ccc2c(c1)C(C)=CC(C)(C)N2C(=O)CNCc1ccc2c(c1)OCO2` was tested, and the inhibition was 84.8% (active).
For `CCn1cc(C(=O)NCc2ccc(OC)cc2OC)c(=O)c2ccc(C)nc21`, the inhibition was 66.3% (active).
In the case of `CC(c1ccco1)N(C(=O)Nc1ccccc1)C1CCCCC1` (stereo not drawn), the inhibition is reported as 76.2% (active).
For `CCOC(=O)c1nnn(-c2nonc2-n2cccc2)c1CN1CCC(C(=O)OCC)CC1`, the inhibition was 98% (active).
With `OC(COc1ccc2c(c1)CCC2)CN1CCN(c2cccc(Cl)c2)CC1` (stereo not drawn) the inhibition was 59.3% (active).
In the case of `CCOc1cc(C(=O)N2CCc3cc(OC)c(OC)cc3C2)ccc1OC(F)F`, the inhibition is reported as 51.6% (active).
In the case of `Cc1ccc(S(=O)(=O)Nc2ccccc2CNc2c(C)n(C)n(-c3ccccc3)c2=O)cc1`, the inhibition is reported as 95.6% (active).
For `Cc1ccn2cc(-c3nonc3C)cc2c1`, the inhibition was 50.1% (active).
With `COc1ccc(Cl)cc1S(=O)(=O)N1CCN(CC(=O)C(C)(C)C)CC1` the inhibition was 85.9% (active).
`COc1ccc(C(=O)Nc2ccccc2C(=O)N/N=C/c2ccc(O)c(OC)c2)cc1` was tested, and the inhibition was 87.2% (active).
With `Cn1c(NN)nc2sc3c(c2c1=O)CCC3` the inhibition was 78.4% (active).
With `CCc1c(C)sc(NC(=O)c2cccs2)c1C(N)=O` the inhibition was 84.1% (active).
`O=C(NC1CCCC1)c1ccc(Br)s1` was tested, and the inhibition was 71.3% (active).
`O=C(COC(=O)c1ccccc1C(=O)c1ccccc1)c1ccco1` was tested, and the inhibition was 84.4% (active).
In the case of `CCOC(=O)c1cc2c(ccn2C)n1CC(=O)N1CCC(C)CC1`, the inhibition is reported as 55.4% (active).
In the case of `CCOC(=O)c1cc2occc2n1CC(=O)NC1CCC(C)CC1` (stereo not drawn), the inhibition is reported as 56.3% (active).
For `Cc1ccnc(N2CCN(C(=O)CSc3nc4ccccc4nc3N3CCCCC3)CC2)c1`, the inhibition was 79.1% (active).
With `NC(=O)C1(N2CCCCC2)CCN(C(=O)c2ccc(C#Cc3ccccc3)o2)CC1` the inhibition was 71% (active).
For `O=S(N1CCCCCC1)C12CC3CC(CC(C3)C1)C2` (stereo not drawn), the inhibition was 77.6% (active).
With `COc1cccc(-n2c(SCC(=O)NC3CCCCC3)nc3n[nH]c(C)c3c2=N)c1` the inhibition was 50.9% (active).
